A selection: hits, their analogues and other compounds. The true share with any hit is near 7.2%.
SUMO Mot1 rescue – blocks SUMOylation pathway, rescuing yeast Mot1-301 growth; S. cerevisiae Mot1-301 growth rescue, ATP luminescence, 38.5C; percent above DMSO median, 100 means doubled; growth rescue, % at 18.8 µM; 320,000 tested, 1% active; AID 2716;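 active = every valid replicate shows activation above 250% relative to neutral control wells; inactive = the rest, any valid replicate at or below 250%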
Efflux pump inh – antifungal efflux pump inhibition, Nile Red retention; inhibition, % at 10 µM; 330,000 tested, 0.44% active; AID 485275; S. cerevisiae Candida pump triplex;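 active = plate passing quality check with inhibition over a set limit, or well fluorescence over plate mean plus 4 SD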;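 note: Nile Red retained in pooled yeast measured as flow cytometry median fluorescence; higher means more Nile Red kept so more efflux inhibition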
AHR activator – activates the human aryl hydrocarbon receptor; AHR-responsive luciferase reporter cells, luminescence; activation, % at 5 µM; 320,000 tested, 2.5% active; P35869; in the data active = activation above about 47%
Target sequence (P35869 whole entry, looked up): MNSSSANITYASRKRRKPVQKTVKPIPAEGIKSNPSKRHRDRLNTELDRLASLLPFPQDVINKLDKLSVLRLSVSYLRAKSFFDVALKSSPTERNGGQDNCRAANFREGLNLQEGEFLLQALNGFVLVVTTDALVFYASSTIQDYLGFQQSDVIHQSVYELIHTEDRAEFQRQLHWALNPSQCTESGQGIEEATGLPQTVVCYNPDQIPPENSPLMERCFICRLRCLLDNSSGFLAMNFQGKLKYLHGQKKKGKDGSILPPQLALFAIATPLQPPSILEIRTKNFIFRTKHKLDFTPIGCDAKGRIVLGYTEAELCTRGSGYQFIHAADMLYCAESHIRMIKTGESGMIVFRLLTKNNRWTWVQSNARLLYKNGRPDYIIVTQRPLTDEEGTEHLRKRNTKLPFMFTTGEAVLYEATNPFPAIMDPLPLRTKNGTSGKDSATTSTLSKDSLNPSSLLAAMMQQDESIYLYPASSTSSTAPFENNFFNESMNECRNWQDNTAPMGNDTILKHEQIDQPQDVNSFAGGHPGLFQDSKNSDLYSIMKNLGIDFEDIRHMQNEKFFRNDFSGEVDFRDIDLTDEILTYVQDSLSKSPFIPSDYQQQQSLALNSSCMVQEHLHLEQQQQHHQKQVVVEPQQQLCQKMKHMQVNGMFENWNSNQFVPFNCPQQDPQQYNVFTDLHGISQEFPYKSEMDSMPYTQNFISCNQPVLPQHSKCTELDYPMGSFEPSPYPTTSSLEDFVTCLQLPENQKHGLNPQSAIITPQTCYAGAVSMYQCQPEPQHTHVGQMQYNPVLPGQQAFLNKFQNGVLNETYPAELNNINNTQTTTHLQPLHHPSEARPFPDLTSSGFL
A1 inh – inhibitors of the anti-apoptotic protein A1, read as caspase activation; 330,000 tested, 0.066% active; caspase activation, % (no concentration beside the values); MEF A1-2A-BIM cells, Caspase-Glo 3/7 luminescence, 3 h; percent of clofoctol response, vehicle zero;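 active = over half of replicate activation scores above 10%, or exactly half above 10 with the replicate mean above 10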
VLA-4 inh – inhibition in a human VLA-4 binding assay; AID 2557; VLA-4 expressing cells, ligand binding flow cytometry; inhibition, % (about 7 µM as worked out from the volumes in the protocol); P13612; 330,000 tested, 0.2% active; in the data active = inhibition above about 50%
ALR inh – human ALR oxidase inhibition via reduced H2O2; inhibition, % (concentration not given with the values); 290,000 tested, 3.8% active; P55789; purified ALR, DTT oxidation, H2O2 HRP-luminol luminescence;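 active = mean replicate inhibition above about 79%, with every replicate also reaching it, limit read from the data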
Large screens that a line does not name were inactive.

COc1ccc(S(=O)(=O)N/N=C(/C)c2ccncc2)c(OC)c1	ALR inh 81
CC(C)C(=O)c1cc2c(cc1NC(=O)c1cccs1)OCCO2	none
Cc1[nH]c2ccccc2c1/C=N/NC(=O)c1cc(-c2ccncc2)nc2ccccc12	AHR activator 56.6
CN(C)c1ccc(C(=O)c2ccccc2)cc1	none
Cc1cc(C)c(C#N)c(Oc2ccc(O)cc2)n1	ALR inh inconclusive
COc1ccc(C(C)(C)C)cc1NC(=O)CN1C(=O)C(=O)N(Cc2ccco2)C1=O	none
O=C(CN1C(=O)CCC1=O)Nc1nc2c(F)cc(F)cc2s1	none
CN(C)CCn1c2c(c(SCC(=O)Nc3cccc(C(F)(F)F)c3)nc1=O)CCCC2	ALR inh 97.7
CSc1nnc(N2C(=O)C(O)=C(C(=O)c3ccco3)C2c2cccc(Cl)c2)s1 (stereo not given)	ALR inh 87
Cn1cc(S(=O)(=O)N2CCCC(C(=O)O)C2)cn1 (stereo not given)	none
O=c1c(-c2ccc(O)cc2)coc2c(C3O[C@H](CO)[C@@H](O)[C@H](O)[C@H]3O)c(O)ccc12 (stereo not given in full)	ALR inh 99
Cc1ccc(N2C(=O)Nc3ccc(Br)cc3C2(O)C(=O)NCCN(C)C)cc1C (stereo not given)	none
O=C(Nc1nc2c(s1)CCCC2)c1cccs1	AHR activator 58.5, ALR inh inconclusive
COc1ccccc1N1CCN(C(=O)c2ccc(Br)o2)CC1	none (no result: ALR inh)
Nc1nc(-c2ccc3c(c2)CCO3)cs1	ALR inh 97
O=C(CSc1ncnc2ccccc12)Nc1cccc(S(=O)(=O)N2CCOCC2)c1	ALR inh 98
COc1ccc(NC(=O)CSc2nnc(-c3ccncc3)n2CC2CCCO2)c(OC)c1 (stereo not given)	none
Cc1cc(C(=O)N2CCCC(Nc3ccccc3)C2)c2ccc(F)cc2n1 (stereo not given)	ALR inh 99
CN(C)c1ccc(NC(=O)c2cccc(N3C(=O)CCC3=O)c2)cc1	ALR inh 99
O=c1[nH]c2cc3c(cc2cc1CN(Cc1nnnn1CC1CCCO1)C1CCCCC1)OCO3 (stereo not given)	AHR activator 56
Cc1nnc(N/N=C\c2ccc(-c3ccccc3[N+](=O)[O-])o2)n1N	AHR activator 61
FC(F)(F)c1ccc(-c2csc(-c3ccno3)n2)cc1	AHR activator 63
CCn1c2ccccc2c2cc(NC(=O)CCCN3C(=O)CCC3=O)ccc21	AHR activator 67
CCN1CCN(C(=O)C2CCN(S(=O)(=O)c3cccc4cccnc34)CC2)CC1	ALR inh 98
CCCCn1c(N)c(N(CC(C)C)C(=O)CSCC(=O)Nc2ccc(OC)cc2)c(=O)[nH]c1=O	none
CN(CC1COc2ccccc2O1)C(=O)CSc1nncs1 (stereo not given)	none
Cc1n[nH]c(=S)n1/N=C/c1ccc(-c2ccccc2[N+](=O)[O-])o1	AHR activator 60
O=C(/C=C/c1ccc([N+](=O)[O-])cc1)c1cccs1	none
COc1ccc(CN(C(=O)c2ccco2)c2ccc(C)c(C)c2)cc1	SUMO Mot1 rescue 403.4
CCc1c(O)nc(SCC(=O)Nc2ccccc2OC)[nH]c1=O	ALR inh 99.2
C/C(CCc1ccccc1)=N/NC(=O)C(=O)NCc1ccccc1	none
COc1cc(OC)cc(C(=O)N[C@H](C(=O)Nc2ccc(S(=O)(=O)N(C)C)cc2)C(C)C)c1	none
CCOC(=O)C1=C(C)NC(C)=C(C(=O)OCC)C1C(=O)O	none
OCCOCCn1c(C(CO)Nc2nc(-c3ccccc3Br)cs2)nc2ccccc21 (stereo not given)	none
Nn1cc(-c2ccccc2)nc1SCC(=O)Nc1cccc(S(N)(=O)=O)c1	ALR inh 99
COc1cccc(CC(=O)OCC(=O)NNC(=O)c2ccc([N+](=O)[O-])cc2)c1	none
COc1ccc(NC(=O)CCCN2C(=O)CCC2=O)cc1Cl	none
CC(c1ccncn1)N(C)Cc1nc(-c2ccc(C(F)(F)F)cc2)no1 (stereo not given)	none
COc1ccc(-c2[nH]c(-c3ccccc3)nc2SCC(=O)NC2CCCC2)cc1	none
COCCCNC(=O)CCn1c(=O)c2ccccc2n(CC(=O)NCCc2ccc(OC)c(OC)c2)c1=O	none
O=C(CSc1nc(=O)n(CCCN2CCOCC2)c2c1CCCC2)Nc1ccc(F)cc1F	none
CCOc1cc(/C=C(/C#N)C(=O)Nc2ccc(O)cc2)cc(Br)c1O	ALR inh 99 (no result: SUMO Mot1 rescue)
CCc1ccc(NC(=O)CSc2nnnn2-c2cccnc2)cc1	AHR activator 63
COC(=O)c1[nH]c2c(c1C)C(=O)CC(c1cc(OC)c(OC)c(OC)c1)C2 (stereo not given)	none
FC(F)(F)c1cc(Cl)c2nc(-c3ccccc3)cn2c1	AHR activator 74.1
Cc1ccc(Cl)cc1NC(=S)N(CCCN1CCN(C)CC1)Cc1ccco1	none
COc1ccc(S(=O)(=O)Nc2ccc(S(=O)(=O)N3CCCC3)cc2)cc1	none
COc1ccccc1NC(=O)c1sc(Cl)nc1C	AHR activator 70
CC1=NN2C(=N)/C(=C\c3cc(C)n(-c4cccc(C)c4)c3C)C(=O)N=C2S1	none
OCCNc1nc(Nc2ccccc2O)nc(N2CCCC2)n1	ALR inh inconclusive
CCN(CC(=O)Nc1c(F)cccc1F)C(=O)c1ccc2c(c1)OCO2	none
CCn1c2ccccc2c2cc(NC(=O)c3ccc(=O)oc3)ccc21	AHR activator 58
COc1ccccc1CC(=O)Nc1ccc(S(=O)(=O)N(C)C2CCN(C)CC2)cc1	none (no result: ALR inh)
Cc1cccc(N2CC(C(=O)Nc3nnc(SCc4ccccn4)s3)CC2=O)c1 (stereo not given)	none
CS(=O)(=O)c1ccccc1C(=O)Nc1cccc2ncccc12	none
CCC(=O)Nc1ccc(C(=O)CSc2nnc(-c3ccc(O)cc3)n2CC2CCCO2)cc1OC (stereo not given)	ALR inh 81.7
COC(=O)[C@@]12CCCCN1[C@H](c1ccc(-c3ccc(F)cc3)cc1)[C@@H]1C(=O)N(C)C(=O)[C@@H]12	none
COc1ccc(OC)c(NC(=O)CN2C(=O)NC3(CCOc4ccccc43)C2=O)c1 (stereo not given)	none
Cc1c(C(=O)NC2CCCC2)oc2ccccc12	AHR activator 61
